Hit rate of the full screen: of about 5,500 compounds, about 2,000 (36%) were called active. Roughly 18% stayed inconclusive and do not appear here. No stated cut-off is given here; in the data, active means normalized growth mostly below about 0.91 (no sharp cut-off); inconclusive means no clear call, values can overlap the other calls; inactive means mostly above about 0.92. This is one part of the list.
Experiment: chemical genetic growth profiling, strain panel (AID 1159580);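 further: tested at 20 µM; growth read once vehicle control cultures reached saturation at 30 °C; 1 = growth at the plate median or of vehicle wells; lower values mean less growth of the strain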
Conditions: S. cerevisiae deletion strains, growth OD

Measured: normalized growth

CN1CCN(C(=O)OC2c3nccnc3C(=O)N2c2ccc(Cl)cn2)CC1 (centres undefined)
inactive: locus YAL021C, strain ccr4, active compounds read low 1 | locus YAL026C, strain drs2, active compounds read low 0.993 | locus YAL030W, strain snc1, active compounds read low 0.997 | locus YBL061C, strain skt5, active compounds read low 0.99 | locus YBR009C, strain hhf1, active compounds read low 1.01 | locus YBR023C, strain chs3, active compounds read low 0.991 | locus YBR171W, strain sec66, active compounds read low 0.997 | locus YBR231C, strain swc5, active compounds read low 0.979 | locus YBR279W, strain paf1, active compounds read low 1.01 | locus YCL011C, strain gbp2, active compounds read low 1 | locus YCL016C, strain dcc1, active compounds read low 0.994 | locus YCL069W, strain vba3, active compounds read low 1 | locus YCR088W, strain abp1, active compounds read low 0.996 | locus YDL005C, strain med2, active compounds read low 0.99 | locus YDL040C, strain nat1, active compounds read low 0.981 | locus YDR001C, strain nth1, active compounds read low 0.992 | locus YDR069C, strain doa4, active compounds read low 0.991 | locus YDR137W, strain rgp1, active compounds read low 0.998 | locus YDR159W, strain sac3, active compounds read low 1.01 | locus YDR195W, strain ref2 0.959 | locus YDR297W, strain sur2, active compounds read low 0.979 | locus YDR334W, strain swr1, active compounds read low 0.983 | locus YDR335W, strain msn5, active compounds read low 1 | locus YDR392W, strain spt3, active compounds read low 1.02 | locus YEL003W, strain gim4, active compounds read low 1 | locus YEL037C, strain rad23, active compounds read low 0.994 | locus YEL061C, strain CIN8 (second series), active compounds read low 0.993 | locus YER015W, strain faa2, active compounds read low 0.99 | locus YER016W, strain bim1, active compounds read low 1.01 | locus YER111C, strain swi4, active compounds read low 1 | locus YER155C, strain BEM2 (second series), active compounds read low 0.999 | locus YFR010W, strain ubp6, active compounds read low 0.987 | locus YGL167C, strain pmr1, active compounds read low 0.986 | locus YGL173C, strain kem1, active compounds read low 0.976 | locus YGL227W, strain vid30, active compounds read low 0.976 | locus YGL240W, strain doc1, active compounds read low 1 | locus YGL253W, strain hxk2, active compounds read low 0.994 | locus YHR013C, strain ard1, active compounds read low 0.98 | locus YHR027C, strain rpn1, active compounds read low 1 | locus YHR030C, strain SLT2, active compounds read low 1.02 | locus YHR079C, strain IRE1, active compounds read low 1.01 | locus YHR142W, strain chs7, active compounds read low 1.01 | locus YJL092W, strain hpr5, active compounds read low 0.984 | locus YJL095W, strain BCK1 (second series), active compounds read low 0.97 | locus YJL095W, strain BCK1, active compounds read low 1.01 | locus YJL115W, strain asf1, active compounds read low 0.995 | locus YJL129C, strain trk1, active compounds read low 0.956 | locus YJL154C, strain vps35, active compounds read low 0.993 | locus YJL164C, strain tpk1, active compounds read low 1.01 | locus YJL166W, strain qcr8, active compounds read low 0.998 | locus YJL187C, strain SWE1, active compounds read low 0.994 | locus YJR066W, strain TOR1, active compounds read low 0.935 | locus YKL160W, strain elf1, active compounds read low 0.984 | locus YKR026C, strain gcn3, active compounds read low 0.988 | locus YKR091W, strain srl3, active compounds read low 0.995 | locus YLL001W, strain dnm1, active compounds read low 0.971 | locus YLL026W, active compounds read low 1 | locus YLL041C, strain sdh2, active compounds read low 1.01 | locus YLR027C, strain aat2, active compounds read low 1 | locus YLR113W, strain HOG1, active compounds read low 1 | locus YLR221C, strain rsa3, active compounds read low 0.987 | locus YLR258W, strain gsy2, active compounds read low 1.01 | locus YLR262C, strain YPT6 (second series), active compounds read low 1 | locus YLR320W, strain mms22, active compounds read low 1.01 | locus YLR342W, strain FKS1, active compounds read low 0.995 | locus YLR357W, strain rsc2, active compounds read low 0.978 | locus YLR370C, strain arc18, active compounds read low 0.998 | locus YLR384C, strain iki3, active compounds read low 0.994 | locus YML120C, strain ndi1, active compounds read low 0.985 | locus YMR058W, strain fet3, active compounds read low 1 | locus YMR125W, strain sto1, active compounds read low 0.946 | locus YMR129W, active compounds read low 1 | locus YMR205C, strain PFK2, active compounds read low 0.99 | locus YMR231W, strain pep5, active compounds read low 0.99 | locus YNL071W, strain lat1, active compounds read low 1 | locus YNL183C, strain NPR1, active compounds read low 0.957 | locus YNL209W, strain ssb2, active compounds read low 1.01 | locus YNL248C, strain rpa49, active compounds read low 0.989 | locus YNL322C, strain KRE1 (second series), active compounds read low 0.976 | locus YNR049C, strain mso1, active compounds read low 1 | locus YOR001W, strain rrp6, active compounds read low 0.973 | locus YOR070C, strain gyp1, active compounds read low 0.998 | locus YOR080W, strain dia2, active compounds read low 0.987 | locus YOR083W, strain WHI5, active compounds read low 0.983 | locus YOR106W, strain vam3, active compounds read low 0.98 | locus YOR231W, strain MKK1, active compounds read low 1.01 | locus YOR265W, strain rbl2, active compounds read low 0.993 | locus YOR270C, strain vph1, active compounds read low 0.967 | locus YOR290C, strain snf2, active compounds read low 1.01 | locus YPL051W, strain arl3, active compounds read low 0.988 | locus YPL078C, strain atp4, active compounds read low 0.979 | locus YPL106C, strain sse1, active compounds read low 1.05 | locus YPL240C, strain hsp82, active compounds read low 1 | locus YPL256C, strain CLN2, active compounds read low 1.01
